The results in this text go back to PubChem BioAssay (NCATS).

Each structure is given as a SMILES string. Results filed as inconclusive are left out. Entries that show only a call come without a potency. The source made the active and inactive calls. Calls come from the whole dose curve; as a rule, active = well fitted curve in the direction sought with a large enough effect; inconclusive = small, poorly fitted or top-dose-only effect, or another doubt; inactive = no such curve, though single readings can be large; an effect the other way counts as inactive or inconclusive.

The first test is described as follows: MultiTox-Fluor Cytotoxicity Assay - LYMP1-003 - Live Cells (AID 962).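 Note: cells exposed to compound for 16 hours at 37 °C; cytotoxic hits lower the live-cell protease signal.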 The settings on record: LYMP1-003 lymphoblastoid cells, MultiTox-Fluor live-cell protease fluorescence; series mostly up to 92.2 µM. The method, boiled down:
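Live-cell protease activity (GF-AFC substrate, 405/510 nm, 60 min at room temperature) after 16 h, 37 C compound exposure of human lymphoblastoid LYMP1-003 cells; concentration-response fitted to the Hill equation for AC50.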
In the case of `Oc1cccc(Cl)c1Cl`, the compound was classed as inactive.
As for `CCC/C=N/O`, the call was inactive.
The same measure, in the same setting: the value for `Nc1cccc2ccccc12` was “inactive”; that for `Cc1cnc[nH]1` was “inactive”.
In the case of `CN(C)N=O`, the compound was called inactive.
As for `COc1c(C(C)(C)C)cc([N+](=O)[O-])c(C)c1[N+](=O)[O-]`, the result was inactive.
On to `C=C(Cl)CCl`, for which the call was inactive.
On to `ClCCOCOCCCl`, for which the compound was called inactive.
With `CC12CC1(C)C(=O)N(c1cc(Cl)cc(Cl)c1)C2=O` (stereo not drawn), the outcome was inactive.
For the compound `CC(C)(Cl)[N+](=O)[O-]`, the result was inactive.
In the case of `Cl/C=C/Cl`, the call was inactive.
As for `CCCCOCC1CO1` (stereo not drawn), the outcome was inactive.
The same measure, in the same setting: the value for `O=C(O)c1cccc(Cl)c1` was “inactive”; that for `C1CC2OC2CC1C1CO1` (stereo not drawn) was “inactive”; that for `Brc1cccc(-c2ccccc2)c1` was “inactive”.
Regarding `Oc1c(Cl)cccc1Cl`, the result was inactive.
For `ClCCOCCCl`, the compound was classed as inactive.
Same read-out and setting: then `CCNCC`, with “inactive”; and `CC(C)C#N`, with “inactive”.
For `Cl/C=C\Cl`, the outcome was inactive.
As for `c1ccc2c(c1)CCNC2`, the compound was classed as inactive.
On the same count and under the same terms, then `CCBr`, with “inactive”; and `O=[N+]([O-])c1ccc(Cl)c(Cl)c1Cl`, with “inactive”; and `N#CCCC#N`, with “inactive”.
`Cc1ccccc1[N+](=O)[O-]`: the result was inactive.
Same read-out and setting: the value for `OCCBr` was “inactive”; that for `C=CC(=O)OCCN(C)C` was “inactive”.
With `CC(C)(C)C(O)(CCc1ccc(Cl)cc1)Cn1cncn1` (stereo not drawn), the compound was called inactive.
For the compound `N#CCCCCC#N`, the compound was classed as inactive.
Still for that read-out and setting: then `CN=C=O`, with “inactive”; and `c1ccc(C2CO2)cc1` (stereo not drawn), with “inactive”; and `CCCCCC[N+](=O)[O-]`, with “inactive”.
On the same count and under the same terms, then `OCC(Cl)CCl` (stereo not drawn), with “inactive”.
Still for that read-out and setting: the value for `COc1ccc(C=O)cc1` was “inactive”.
`Nc1ccc(Cl)c(Cl)c1`: the compound was classed as inactive.
For the compound `CC(=O)[O-].CC(=O)[O-].CC(=O)[O-].[Cr+3]`, the result was inactive.
On the same count and under the same terms, the value for `CC(=O)CCC(C)=O` was “inactive”; that for `C=CC(=O)OCC(CC)CCCC` (stereo not drawn) was “inactive”.
As for `CC(C#N)CCC#N` (stereo not drawn), the outcome was inactive.

A short description of the next test: Cell Viability - LYMP1-003 - Assay at 24 hr (AID 963). The note with it: LYMP1-003 lymphoblastoid cell viability; series mostly up to 92.2 µM. A digest of the protocol:
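Concentration-response qHTS: ATP loss measured by CellTiter-Glo luminescence after 24 h compound exposure at 37 C. Cells were LYMP1-003 human lymphoblastoid, 2500 per well. AC50 derived via standard Hill equation modeling.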
`Oc1cccc(Cl)c1Cl`: the call was inactive.
The same measure, in the same setting: the value for `CCC/C=N/O` was “inactive”.
As to `Cc1cnc[nH]1`, the call was inactive.
Same read-out and setting: the value for `CN(C)N=O` was “inactive”; that for `COc1c(C(C)(C)C)cc([N+](=O)[O-])c(C)c1[N+](=O)[O-]` was “inactive”.
As to `C=C(Cl)CCl`, the outcome was inactive.
On to `ClCCOCOCCCl`, for which the compound was called inactive.
On the same count and under the same terms, then `CC12CC1(C)C(=O)N(c1cc(Cl)cc(Cl)c1)C2=O` (stereo not drawn), with “inactive”; and `CC(C)(Cl)[N+](=O)[O-]`, with “inactive”.
For the compound `CCCCOCC1CO1` (stereo not drawn), the outcome was inactive.
With `O=C(O)c1cccc(Cl)c1`, the compound was classed as inactive.
Same read-out and setting: then `C1CC2OC2CC1C1CO1` (stereo not drawn), with “inactive”; and `Brc1cccc(-c2ccccc2)c1`, with “inactive”.
Turning to `Oc1c(Cl)cccc1Cl`, the outcome was inactive.
On the same count and under the same terms, then `ClCCOCCCl`, with “inactive”.
In the case of `CCNCC`, the compound was called inactive.
Still for that read-out and setting: the value for `CC(C)C#N` was “inactive”; that for `Cl/C=C\Cl` was “inactive”; that for `c1ccc2c(c1)CCNC2` was “inactive”.
As for `CCBr`, the compound was classed as inactive.
On to `O=[N+]([O-])c1ccc(Cl)c(Cl)c1Cl`, for which the compound was called inactive.
Still for that read-out and setting: then `N#CCCC#N`, with “inactive”; and `Cc1ccccc1[N+](=O)[O-]`, with “inactive”.
Still for that read-out and setting: the value for `OCCBr` was “inactive”.
Still for that read-out and setting: then `C=CC(=O)OCCN(C)C`, with “inactive”; and `N#CCCCCC#N`, with “inactive”; and `CN=C=O`, with “inactive”.
With `c1ccc(C2CO2)cc1` (stereo not drawn), the outcome was inactive.
`CCCCCC[N+](=O)[O-]`: the result was inactive.
Consider `OCC(Cl)CCl` (stereo not drawn), for which the compound was classed as inactive.
Still for that read-out and setting: then `COc1ccc(C=O)cc1`, with “inactive”.
Consider `Nc1ccc(Cl)c(Cl)c1`, for which the result was inactive.
On the same count and under the same terms, the value for `CC(=O)CCC(C)=O` was “inactive”; that for `C=CC(=O)OCC(CC)CCCC` (stereo not drawn) was “inactive”; that for `CC(C#N)CCC#N` (stereo not drawn) was “inactive”.

The next test can be described thus: Cell Viability - LYMP1-003 - Assay at 40 hr (AID 964). Note: nearly all actives have a fitted effect of over 60% in size. The settings on record: LYMP1-003 lymphoblastoid viability; series mostly up to 92.2 µM. The method, boiled down:
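Viability is taken as cellular ATP, read by CellTiter-Glo luminescence after 40 h of compound exposure at 37 C. Cells: human lymphoblastoid line LYMP1-003 at 2500/well; AC50 values derived by Hill-equation fitting of concentration-response data.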
Take `Oc1cccc(Cl)c1Cl`: the Potency result was “inactive”.
Still for that read-out and setting: then `CCC/C=N/O`, with “inactive”; and `Nc1cccc2ccccc12`, with “inactive”; and `Cc1cnc[nH]1`, with “inactive”.
Still for that read-out and setting: then `CN(C)N=O`, with “inactive”; and `COc1c(C(C)(C)C)cc([N+](=O)[O-])c(C)c1[N+](=O)[O-]`, with “inactive”.
Still for that read-out and setting: the value for `C=C(Cl)CCl` was “inactive”; that for `ClCCOCOCCCl` was “inactive”; that for `CC12CC1(C)C(=O)N(c1cc(Cl)cc(Cl)c1)C2=O` (stereo not drawn) was “inactive”.
Turning to `CC(C)(Cl)[N+](=O)[O-]`, the Potency result was “inactive”.
On to `Cl/C=C/Cl`, for which the Potency entry was “inactive”.
The same measure, in the same setting: the value for `CCCCOCC1CO1` (stereo not drawn) was “inactive”; that for `Brc1cccc(-c2ccccc2)c1` was “inactive”; that for `Oc1c(Cl)cccc1Cl` was “inactive”.
Same read-out and setting: the value for `Cl/C=C\Cl` was “inactive”.
On to `c1ccc2c(c1)CCNC2`, for which the Potency result was “inactive”.
On the same count and under the same terms, then `O=[N+]([O-])c1ccc(Cl)c(Cl)c1Cl`, with “inactive”.
For `N#CCCC#N`, the Potency result is “inactive”.
On to `Cc1ccccc1[N+](=O)[O-]`, for which the Potency entry is “inactive”.
On to `OCCBr`, for which the Potency entry is “inactive”.
Still for that read-out and setting: the value for `C=CC(=O)OCCN(C)C` was “inactive”; that for `CC(C)(C)C(O)(CCc1ccc(Cl)cc1)Cn1cncn1` (stereo not drawn) was “inactive”.
For `N#CCCCCC#N`, the Potency entry is “inactive”.
Same read-out and setting: the value for `CN=C=O` was “inactive”; that for `c1ccc(C2CO2)cc1` (stereo not drawn) was “inactive”; that for `CCCCCC[N+](=O)[O-]` was “inactive”.
As for `OCC(Cl)CCl` (stereo not drawn), the Potency result was “inactive”.
For the compound `COc1ccc(C=O)cc1`, the Potency entry was “inactive”.
On the same count and under the same terms, the value for `CC(=O)CCC(C)=O` was “inactive”; that for `C=CC(=O)OCC(CC)CCCC` (stereo not drawn) was “inactive”; that for `CC(C#N)CCC#N` (stereo not drawn) was “inactive”.

The nature of a further test: Cell Viability - LYMP2-003 (AID 965).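 Note: cells exposed to compounds for 24 h before reading; nearly all actives have a fitted effect of over 50% in size.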 The settings on record: LYMP2-003 lymphoblastoid cell viability; series mostly up to 92.2 µM. The method, boiled down: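 CellTiter-Glo luminescence quantified ATP loss after 24 h compound treatment of LYMP2-003 lymphoblastoid cells at 37 C. Titration series were fitted with the standard Hill equation to give AC50.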
Consider `Oc1cccc(Cl)c1Cl`, for which the Potency entry was “inactive”.
Same read-out and setting: then `CCC/C=N/O`, with “inactive”; and `Nc1cccc2ccccc12`, with “inactive”.
Turning to `Cc1cnc[nH]1`, the Potency result was “inactive”.
On the same count and under the same terms, the value for `COc1c(C(C)(C)C)cc([N+](=O)[O-])c(C)c1[N+](=O)[O-]` was “inactive”; that for `C=C(Cl)CCl` was “inactive”.
Regarding `ClCCOCOCCCl`, the Potency result is “inactive”.
On the same count and under the same terms, then `CC12CC1(C)C(=O)N(c1cc(Cl)cc(Cl)c1)C2=O` (stereo not drawn), with “inactive”; and `CC(C)(Cl)[N+](=O)[O-]`, with “inactive”; and `Cl/C=C/Cl`, with “inactive”.
Consider `CCCCOCC1CO1` (stereo not drawn), for which the Potency entry was “inactive”.
Take `O=C(O)c1cccc(Cl)c1`: the Potency result was “inactive”.
As for `C1CC2OC2CC1C1CO1` (stereo not drawn), the Potency entry was “inactive”.
The same measure, in the same setting: then `Brc1cccc(-c2ccccc2)c1`, with “inactive”; and `Oc1c(Cl)cccc1Cl`, with “inactive”; and `ClCCOCCCl`, with “inactive”.
Turning to `CCNCC`, the Potency entry was “inactive”.
As to `CC(C)C#N`, the Potency entry was “inactive”.
For `Cl/C=C\Cl`, the Potency entry is “inactive”.
Still for that read-out and setting: then `c1ccc2c(c1)CCNC2`, with “inactive”; and `CCBr`, with “inactive”; and `O=[N+]([O-])c1ccc(Cl)c(Cl)c1Cl`, with “inactive”.
Same read-out and setting: then `N#CCCC#N`, with “inactive”; and `Cc1ccccc1[N+](=O)[O-]`, with “inactive”; and `OCCBr`, with “inactive”.
As for `C=CC(=O)OCCN(C)C`, the Potency result is “inactive”.
Same read-out and setting: then `CC(C)(C)C(O)(CCc1ccc(Cl)cc1)Cn1cncn1` (stereo not drawn), with “inactive”.
Regarding `N#CCCCCC#N`, the Potency result is “inactive”.
Still for that read-out and setting: then `CN=C=O`, with “inactive”; and `c1ccc(C2CO2)cc1` (stereo not drawn), with “inactive”.
For the compound `CCCCCC[N+](=O)[O-]`, the Potency result is “inactive”.
On to `OCC(Cl)CCl` (stereo not drawn), for which the Potency result was “inactive”.
Take `COc1ccc(C=O)cc1`: the Potency result is “inactive”.
Take `Nc1ccc(Cl)c(Cl)c1`: the Potency result is “inactive”.
As for `CC(=O)[O-].CC(=O)[O-].CC(=O)[O-].[Cr+3]`, the Potency entry was “inactive”.
Consider `CC(=O)CCC(C)=O`, for which the Potency result is “inactive”.
On the same count and under the same terms, the value for `C=CC(=O)OCC(CC)CCCC` (stereo not drawn) was “inactive”; that for `CC(C#N)CCC#N` (stereo not drawn) was “inactive”.
